# Measured values published in PubChem BioAssay (Tox21).
# Values joined by “and” are separate entries in the source; they are usually repeats but may differ in a detail not shown here. Equal values may be shown once. Results filed as inconclusive are left out. Where a call stands in place of a potency, no number is given. Active and inactive are the calls of the source. Unless noted, the call rests on the fitted dose curve; in most records, active means well fitted curve in the direction sought with a large enough effect in the repeat runs; inconclusive means weak or mixed curves; inactive means no such curve, though single readings can be large; an effect the other way counts as inactive or inconclusive.
# Tests used:
# [1] = qHTS assay for small molecules that induce genotoxicity in human embryonic kidney cells expressing luciferase-tagged ATAD5 (AID 651632); settings: HEK293T ATAD5-luciferase induction, 16 h; series mostly up to 83.3 µM; further: nearly all actives have a fitted effect of over 15% in size
# In short: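 Luminescence read-out: after 16 hr compound exposure at 37C, ATAD5-luciferase HEK293T cells received Amplite, 30 min RT, then CCD imaging. A rise in signal marks genotoxic stress.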
# [2] = qHTS assay for small molecule agonists of the p53 signaling pathway - cell viability (AID 651633; calls by dose curve; further: nearly all actives have a fitted effect of over 30% in size; further: potency means the concentration at half of the fitted maximal effect); settings: p53RE-bla HCT-116 viability, ATP luminescence, 16 h; series mostly up to 83.3 µM
# In short: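 Viability counter-read: CellTiter-Glo luminescence (30 min, room temperature) in the same p53RE-bla plates. These plates had been exposed to compounds for 16 h at 37 C.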
# [3] = qHTS assay for small molecule disruptors of the mitochondrial membrane potential - cell viability (AID 720634; calls by dose curve;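 further: human HepG2 liver cancer cells; nearly all actives have a fitted effect of over 20% in size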); settings: HepG2 viability, ATP luminescence (CellTiter-Glo), 1 h; series mostly up to 83.2 µM
# In short: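 Luminescence from CellTiter-Glo (ATP content) gave viability in HepG2 cells, read in the same wells as the MMP dye assay after 1 hr compound exposure at 37 C.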
# [4] = qHTS assay for small molecule disruptors of the mitochondrial membrane potential (AID 720635); settings: HepG2 mitochondrial membrane potential, Mito-MPS dye ratio; series mostly up to 83.2 µM; further: potency means the concentration at half of the fitted maximal effect
# In short: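 Mitochondrial membrane potential tracked with Mito-MPS dye, red aggregates (ex 540/em 590 nm) against green monomers (ex 490/em 535 nm). Compound treatment 1 hr at 37C, dye 30 min in HepG2.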
# [5] = qHTS assay to test for compound auto fluorescence at 590 nm (red) in HepG2 cells (AID 720674); settings: HepG2 autofluorescence, red 540/590 nm, 1 h; series mostly up to 91.3 µM
# In short: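 We screened compounds on adherent HepG2 cells, incubating them for an hour at 37 C in 5% CO2 before reading emission at 590 nm under 540 nm excitation; values reflect equivalence to Rose Bengal sodium fluorescence.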
# [6] = qHTS assay to test for compound auto fluorescence at 535 nm (green) in HepG2 cells (AID 720675); settings: green autofluorescence 485/535 nm, 1 h; series mostly up to 91.3 µM
# [7] = qHTS assay to test for compound auto fluorescence at 460 nm (blue) in HEK293 cells (AID 720678); settings: blue autofluorescence 405/460 nm; series mostly up to 91.3 µM
# In short: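 HEK293, 2,000 cells/well, 10% dialyzed FBS; attach 4-5 hr 37C; pin compound or DMSO; o/n 37C/5% CO2; fluorescence 405/460 nm; triamterene-equivalent units.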
# [8] = qHTS assay to test for compound auto fluorescence at 460 nm (blue) in HEK293 cell free culture (AID 720681); settings: cell-free medium, autofluorescence 405/460 nm (blue); series mostly up to 91.3 µM; further: potency means the concentration at half of the fitted maximal effect
# In short: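 Blue fluorescence (Ex 405/Em 460 nm, triamterene-equivalent) was read immediately after pin transfer of compound or DMSO into medium (DMEM, 10% FBS) without cells.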
# [9] = qHTS assay to test for compound auto fluorescence at 535 nm (green) in HEK293 cell free culture (AID 720682); settings: cell-free medium, green autofluorescence 485/535 nm; series mostly up to 91.3 µM
# In short: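 Green-channel intensity (Ex/Em 485/535 nm) was recorded from compound-treated wells containing only DMEM with 10% FBS. Fluorescein provided the equivalency standard.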
# [10] = qHTS assay to test for compound auto fluorescence at 590 nm (red) in HEK293 cell free culture (AID 720683); settings: cell-free medium autofluorescence, Ex540/Em590 red; series mostly up to 91.3 µM
# In short: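 Red-channel autofluorescence of compounds in culture medium (DMEM, 10% FBS), no cells, measured at 540/590 nm. Rose Bengal sodium is the reference fluorophore for equivalence.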
# [11] = qHTS assay to test for compound auto fluorescence at 590 nm (red) in HepG2 cell free culture (AID 720684); settings: cell-free medium autofluorescence, red 540/590 nm; series mostly up to 91.3 µM
# In short: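 No cells present: MEM + 10% FBS only. Compound pinned in, red label read (540/590 nm). Activity = fluorescence equivalent to Rose Bengal sodium.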
# [12] = qHTS assay to test for compound auto fluorescence at 460 nm (blue) in HepG2 cell free culture (AID 720685); settings: Cell-free culture medium, blue autofluorescence 405/460 nm; series mostly up to 91.3 µM
# In short: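 Cell-free plates of MEM plus 10% FBS received 23 nL compound or DMSO vehicle; blue-channel (405/460 nm) intensity scored against triamterene as reference fluorophore.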
# [13] = qHTS assay to test for compound auto fluorescence at 535 nm (green) in HepG2 cell free culture (AID 720686); settings: Cell-free medium, green autofluorescence 485/535 nm; series mostly up to 91.3 µM
# [14] = qHTS assay to test for compound auto fluorescence at 460 nm (blue) in HepG2 cells (AID 720687); settings: autofluorescence 405/460 nm, 1 h; series mostly up to 91.3 µM
# In short: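 Blue-channel autofluorescence (Ex/Em 405/460 nm, triamterene-equivalent) was measured after 1 hr compound exposure at 37 C, 5% CO2. Cells were HepG2, plated overnight at 37 C in MEM plus 10% FBS.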
# [15] = target: Glucocorticoid receptor (Homo sapiens) (UniProt P04150); test: qHTS assay to identify small molecule agonists of the glucocorticoid receptor (GR) signaling pathway (AID 720691; active means well fitted activation curve with a large enough effect in the signal ratio in the repeat runs, not every such curve was filed as active; the % refers to the signal ratio); settings: GR-bla HeLa, beta-lactamase reporter ratio, 18 h; series mostly up to 62.4 µM
# Glucocorticoid receptor (Homo sapiens), sequence (P04150 whole entry, looked up): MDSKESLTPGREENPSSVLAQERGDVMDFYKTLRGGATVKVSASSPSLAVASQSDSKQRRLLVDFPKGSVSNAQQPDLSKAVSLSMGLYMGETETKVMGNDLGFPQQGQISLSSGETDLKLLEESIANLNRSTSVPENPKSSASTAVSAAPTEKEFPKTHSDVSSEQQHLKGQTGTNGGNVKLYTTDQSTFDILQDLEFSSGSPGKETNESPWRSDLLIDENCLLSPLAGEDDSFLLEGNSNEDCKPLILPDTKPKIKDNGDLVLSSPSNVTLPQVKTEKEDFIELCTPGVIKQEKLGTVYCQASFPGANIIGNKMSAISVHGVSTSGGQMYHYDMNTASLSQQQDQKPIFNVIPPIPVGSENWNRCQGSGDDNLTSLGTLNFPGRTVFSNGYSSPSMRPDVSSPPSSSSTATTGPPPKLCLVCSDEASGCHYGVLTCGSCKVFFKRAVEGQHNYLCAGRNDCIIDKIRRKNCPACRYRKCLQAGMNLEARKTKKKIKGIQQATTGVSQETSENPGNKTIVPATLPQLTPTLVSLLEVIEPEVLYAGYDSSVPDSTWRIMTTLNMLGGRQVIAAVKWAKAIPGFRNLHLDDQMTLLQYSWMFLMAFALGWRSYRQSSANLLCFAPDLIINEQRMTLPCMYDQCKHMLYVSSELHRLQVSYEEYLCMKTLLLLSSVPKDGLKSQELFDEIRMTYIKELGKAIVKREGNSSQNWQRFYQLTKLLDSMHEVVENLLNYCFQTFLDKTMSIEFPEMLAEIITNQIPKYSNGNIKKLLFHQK
# In short: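 HeLa GR-bla reporter line; cells pre-incubated 4 h, compound in DMSO 18 h at 37 C; LiveBLAzer B/G FRET substrate 2 h RT; fluorescence intensity read-out.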
# [16] = target: Glucocorticoid receptor (Homo sapiens) (UniProt P04150); test: qHTS assay to identify small molecule antagonists of the glucocorticoid receptor (GR) signaling pathway (AID 720692; active means well fitted inhibition curve with a large enough effect in the signal ratio in the repeat runs, not every such curve was filed as active; the % refers to the signal ratio; further: potency means the concentration at half of the fitted maximal effect); settings: GR-bla HeLa, beta-lactamase FRET ratio, dexamethasone-stimulated, 18 h; series mostly up to 58.5 µM
# In short: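 Read-out: beta-lactamase FRET substrate fluorescence, 2 h at room temperature, in HeLa cells stably carrying a GRE-driven bla reporter. Compounds were co-incubated with 5 nM dexamethasone agonist (final) for 18 h at 37 C.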
# [17] = qHTS assay to test for compound auto fluorescence at 590 nm (red) in HEK293 cells (AID 720679); settings: red autofluorescence 540/590 nm; series mostly up to 91.3 µM
# In short: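 Intensity at 540nm excitation and 590nm emission is reported as Rose Bengal sodium-equivalent autofluorescence. Measurements followed overnight exposure (37C, 5% CO2) of HEK293 cells, 2,000 per well, to 23 nL compound.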
# [18] = qHTS assay to test for compound auto fluorescence at 535 nm (green) in HEK293 cells (AID 720680); settings: green autofluorescence 485/535 nm; series mostly up to 91.3 µM
# [19] = qHTS assay for small molecules that induce genotoxicity in human embryonic kidney cells expressing luciferase-tagged ATAD5 - cell viability (AID 651634; calls by dose curve; further: nearly all actives have a fitted effect of over 25% in size; further: potency means the concentration at half of the fitted maximal effect); settings: HEK293T ATAD5-luc cells viability, CellTiter-Fluor, 15.5 h; series mostly up to 83.3 µM
# In short: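 HEK293T ATAD5-luc cells, 2,000/well; compound 15.5 hr, 37C/5% CO2; CellTiter-Fluor 30 min, 37C; fluorescence read.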
Structure (SMILES),Potency [1],Potency [2],Potency [3],Potency [4],Potency [5],Potency [6],Potency [7],Potency [8],Potency [9],Potency [10],Potency [11],Potency [12],Potency [13],Potency [14],Potency [15],Potency [16],Potency [17],Potency [18],Potency [19]
CC[N+](CC)(CC)CCOc1ccc(/C=C/c2ccccc2)cc1,inactive,inactive,inactive,inactive,inactive,inactive,inactive,inactive,inactive,inactive,inactive,inactive,inactive,inactive,inactive,inactive,–,–,–
CC(C)(C)c1ccc(C(O)CCCN2CCC(C(O)(c3ccccc3)c3ccccc3)CC2)cc1 (stereo not drawn),inactive,29.8 µM (active) and 18.8 µM (active),inactive,–,inactive,inactive,inactive,inactive,inactive,inactive,inactive,–,inactive,inactive,inactive,inactive,inactive,inactive,–
CC(C)NC[C@@H](O)COc1ccc(CC(N)=O)cc1,inactive,inactive,inactive,inactive,–,inactive,inactive,inactive,inactive,inactive,inactive,inactive,inactive,inactive,–,–,–,inactive,inactive
CCCC[P+](C)(CCCC)CCCC,inactive,inactive,inactive,13.9 µM (active),–,inactive,inactive,inactive,inactive,inactive,inactive,–,inactive,inactive,inactive,–,inactive,–,inactive
COc1ccc(-c2coc3cc(O)ccc3c2=O)cc1,–,inactive,inactive,10.9 µM (active),–,–,inactive,inactive,inactive,inactive,inactive,–,inactive,inactive,inactive,–,inactive,inactive,–
Cc1ccc(O)c(N)c1,–,–,inactive,–,inactive,inactive,inactive,inactive,inactive,inactive,inactive,inactive,inactive,inactive,inactive,inactive,inactive,inactive,–
O=C1CCc2cc(OCCCCc3nnnn3C3CCCCC3)ccc2N1,inactive,–,inactive,–,inactive,inactive,inactive,inactive,inactive,inactive,inactive,inactive,inactive,inactive,inactive,–,inactive,inactive,–
C/C=C/C=C/COC(=O)C(C)C,–,inactive,inactive,inactive,inactive,inactive,inactive,inactive,inactive,inactive,inactive,inactive,inactive,inactive,inactive,34.7 µM (active),–,inactive,inactive
CCCNCCC,–,inactive,inactive,inactive,inactive,inactive,inactive,inactive,inactive,inactive,inactive,inactive,inactive,inactive,inactive,inactive,inactive,–,inactive
O=C(Nc1ccc2c(O)c(N=Nc3ccc(N=Nc4ccc(S(=O)(=O)O)cc4)cc3)c(S(=O)(=O)O)cc2c1)c1ccccc1,–,inactive,inactive,–,–,inactive,inactive,inactive,inactive,inactive,inactive,inactive,inactive,inactive,–,–,inactive,inactive,48.6 µM (active)
OCC(F)(F)F,–,inactive,inactive,–,inactive,inactive,inactive,inactive,inactive,inactive,inactive,inactive,inactive,inactive,inactive,inactive,inactive,inactive,inactive
S=c1nccc[nH]1,–,inactive,inactive,inactive,inactive,inactive,–,inactive,inactive,inactive,inactive,–,inactive,inactive,–,–,inactive,inactive,–
O=c1oc2cc(O)ccc2c2oc3cc(O)ccc3c12,–,inactive,inactive,58.6 µM (active),–,inactive,–,5.01 µM (active),inactive,inactive,inactive,–,inactive,–,inactive,–,inactive,inactive,inactive
CCOC(=O)c1ccc(C2CCC(NC[C@H](O)COc3ccc(O)c(NS(C)(=O)=O)c3)CC2)cc1 (stereo partly drawn),–,–,inactive,–,inactive,inactive,inactive,inactive,inactive,inactive,inactive,inactive,inactive,inactive,–,–,inactive,–,inactive
Oc1ccccc1O,–,43.8 µM (active) and 30.6 µM (active),inactive,inactive,inactive,inactive,inactive,inactive,inactive,inactive,inactive,inactive,inactive,inactive,inactive,–,inactive,inactive,inactive
CNc1ccc([N+](=O)[O-])cc1,–,inactive,inactive,–,inactive,inactive,–,inactive,inactive,inactive,inactive,inactive,inactive,–,–,–,inactive,inactive,61.3 µM (active)
Cc1ccc(O)c(O)c1,–,–,inactive,–,inactive,–,inactive,inactive,inactive,inactive,inactive,inactive,inactive,inactive,–,–,–,–,inactive
Cl[Si](Cl)(c1ccccc1)c1ccccc1,–,inactive,inactive,5.57 µM (active),inactive,inactive,–,inactive,inactive,inactive,inactive,inactive,inactive,–,inactive,–,inactive,inactive,inactive
Oc1cc(Cl)cc(Cl)c1Cl,–,inactive,–,4.97 µM (active),inactive,inactive,inactive,inactive,inactive,inactive,inactive,inactive,inactive,inactive,inactive,–,inactive,inactive,–
Nc1ccc(Oc2ccc(Cl)cc2)cc1,–,inactive,inactive,–,inactive,inactive,–,inactive,inactive,inactive,inactive,inactive,inactive,inactive,–,24 µM (active),inactive,–,–
